Reference: PubChem BioAssay (Tox21)
Inconclusive results are not listed. The source made the active and inactive calls. Unless noted, calls follow the shape of the dose curve; as a rule, active = well fitted curve in the direction sought with a large enough effect in the repeat runs; inconclusive = weak or mixed curves; inactive = no such curve, though single readings can be large; an effect the other way counts as inactive or inconclusive.

Tests used:
[1] = A CellTox Green Cytotoxicity Assay to monitor cytotoxicity in HepG2 cells - 16 hour (AID 1224876); also: nearly all actives have a fitted effect of over 45% in size
In short: (§1)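 Cytotoxicity was tracked as dead-cell DNA fluorescence in HepG2 cells treated with test compounds at 37 C; each time-point value comes from one kinetic series spanning 0, 8, 16, 24, 32 and 40 h.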

[2] = qHTS RealTime-Glo MT Cell Viability Assay in HepG2 cells - 32 hour (AID 1224877); also: nearly all actives have a fitted effect of over 55% in size
In short: (§2)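 Real-time, nonlytic viability: 600 HepG2 cells/well mixed with NanoLuc enzyme plus prosubstrate; 5 h settle, compound (DMSO) added by pintool; luminescence monitored over 40 h at 37 C.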

[3] = A CellTox Green Cytotoxicity Assay to monitor cytotoxicity in HepG2 cells - 24 hour (AID 1224878); also: nearly all actives have a fitted effect of over 45% in size
In short: as §1

[4] = A CellTox Green Cytotoxicity Assay to monitor cytotoxicity in HepG2 cells - 40 hour (AID 1224879); also: nearly all actives have a fitted effect of over 40% in size
In short: as §1

[5] = qHTS RealTime-Glo MT Cell Viability Assay in HEK293 cells - 0 hour (AID 1224880); also: top concentration of the series differs between compounds; nearly all actives have a fitted effect of over 45% in size
In short: (§3)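 Kinetic, non-lysing viability readout. Seed HEK293 (600/well) with reagent, incubate 5 h at 37 C/5% CO2, pin 23 nL compound in DMSO, incubate at 37 C, read luminescence at 0, 8, 16, 24, 32, 40 h.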

[6] = A CellTox Green Cytotoxicity Assay to monitor cytotoxicity in HEK293 cells - 32 hour (AID 1224881); also: nearly all actives have a fitted effect of over 40% in size
In short: (§4)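 Real-time, in one plate: 600 HEK293 cells/well with dead-cell DNA dye, pinned compound after 5 h, 37 C incubation over 40 h; viable cells give no appreciable fluorescence.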

[7] = A CellTox Green Cytotoxicity Assay to monitor cytotoxicity in HepG2 cells - 32 hour (AID 1224883); also: nearly all actives have a fitted effect of over 50% in size
In short: as §1

[8] = A CellTox Green Cytotoxicity Assay to monitor cytotoxicity in HEK293 cells - 8 hour (AID 1224884); also: nearly all actives have a fitted effect of over 35% in size
In short: as §4

[9] = qHTS RealTime-Glo MT Cell Viability Assay in HepG2 cells - 16 hour (AID 1224885); also: nearly all actives have a fitted effect of over 50% in size
In short: as §2

[10] = qHTS RealTime-Glo MT Cell Viability Assay in HEK293 cells - 24 hour (AID 1224886); also: top concentration of the series differs between compounds; nearly all actives have a fitted effect of over 50% in size
In short: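 Cells + reagent dispensed (600 cells/well, HEK293) → 5 h at 37 C/5% CO2 → 23 nL compound in DMSO pinned → 40 h at 37 C → luminescence read at 0, 8, 16, 24, 32, 40 h.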

[11] = qHTS RealTime-Glo MT Cell Viability Assay in HEK293 cells - 8 hour (AID 1224887); also: top concentration of the series differs between compounds; nearly all actives have a fitted effect of over 50% in size
In short: as §3

[12] = A CellTox Green Cytotoxicity Assay to monitor cytotoxicity in HEK293 cells - 16 hour (AID 1224888); also: nearly all actives have a fitted effect of over 35% in size
In short: as §4

[13] = qHTS RealTime-Glo MT Cell Viability Assay in HepG2 cells - 0 hour (AID 1224889); also: nearly all actives have a fitted effect of over 50% in size
In short: as §2

[14] = A CellTox Green Cytotoxicity Assay to monitor cytotoxicity in HepG2 cells - 8 hour (AID 1224890); also: nearly all actives have a fitted effect of over 45% in size
In short: as §1

[15] = qHTS assay to identify small molecule antagonists of the estrogen receptor alpha (ER-alpha) signaling pathway using the BG1 cell line in the presence of 0.1 nM 17-beta-estradiol - cell viability counter screen (AID 1259241); also: nearly all actives have a fitted effect of over 40% in size
In short: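 CellTiter-Fluor read (30 min, 37C) on ER-alpha/ERE-luc VM7Luc4E2 cells; 22 hr compound treatment; agonist 0.1 nM E2 final; same-well multiplex.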

[16] = qHTS assay to identify small molecule antagonists of the androgen receptor (AR) signaling pathway using the MDA cell line in the presence of 0.5 nM R1881 - cell viability counter screen (AID 1259242); also: nearly all actives have a fitted effect of over 45% in size
In short: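 Cells seeded at 3,000/well and allowed 5 hr at 37C, 0% CO2 before compound transfer and R1881 (0.5 nM final) addition; 16 hr later, live-cell protease fluorescence indicated cytotoxicity.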

[17] = target: Estrogen receptor (Homo sapiens) (UniProt P03372); experiment: qHTS assay to identify small molecule antagonists of the estrogen receptor alpha (ER-alpha) signaling pathway using the BG1 cell line in the presence of 0.1 nM 17-beta-estradiol (AID 1259244); also: nearly all actives have a fitted effect of over 50% in size
Sequence of Estrogen receptor (Homo sapiens) (P03372 whole entry, looked up): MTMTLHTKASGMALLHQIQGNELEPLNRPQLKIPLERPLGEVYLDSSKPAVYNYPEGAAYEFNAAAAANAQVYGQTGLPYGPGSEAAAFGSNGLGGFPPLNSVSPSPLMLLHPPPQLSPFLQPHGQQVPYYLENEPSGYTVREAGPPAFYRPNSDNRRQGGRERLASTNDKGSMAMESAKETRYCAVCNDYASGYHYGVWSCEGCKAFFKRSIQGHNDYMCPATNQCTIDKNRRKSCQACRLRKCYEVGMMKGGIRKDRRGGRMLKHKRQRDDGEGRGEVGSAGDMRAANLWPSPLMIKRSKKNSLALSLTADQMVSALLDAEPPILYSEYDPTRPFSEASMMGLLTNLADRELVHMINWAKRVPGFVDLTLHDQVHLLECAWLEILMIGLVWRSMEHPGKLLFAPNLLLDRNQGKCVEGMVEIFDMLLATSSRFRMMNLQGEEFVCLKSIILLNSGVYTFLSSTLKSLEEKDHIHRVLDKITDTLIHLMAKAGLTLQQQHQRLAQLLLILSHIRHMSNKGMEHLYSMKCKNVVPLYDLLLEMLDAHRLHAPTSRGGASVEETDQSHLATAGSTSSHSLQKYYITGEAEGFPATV
In short: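 Luciferase signal from VM7Luc4E2 ERE-reporter cells, co-dosed with test compound and 0.1 nM final 17beta-estradiol for 22 h, read with ONE-Glo.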

[18] = qHTS assay to identify small molecule HDAC inhibitors (AID 1259364)
In short: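 HCT-116 wt cells, 1,500/well, overnight attach. Compounds (DMSO) 2 h, 37 °C. HDAC-Glo I/II, 30 min RT. Luminescence.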

[19] = A CellTox Green Cytotoxicity Assay to monitor cytotoxicity in HepG2 cells - 0 hour (AID 1224882); also: nearly all actives have a fitted effect of over 35% in size
In short: as §1

[20] = qHTS assay to identify small molecule phospholipidosis (PLD) inducers (AID 1259344; active = well fitted curve in the direction sought with a large enough effect; an effect the other way counts as inactive or inconclusive)
In short: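 Cells (HepG2, 900 per well) attach for 4 h, receive LipidTOX Red and compound together, incubate 24 h at 37 C, are fixed 30 min with paraformaldehyde/Hoechst, then imaged at one site per well.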

Measured: Potency

CC(C)SCc1ccco1
inactive: [1] | [2] | [3] | [4] | [5] | [6] | [7] | [8] | [9] | [10] | [11] | [12] | [13] | [14] | [15] | [16] | [17] | [18]

C=CCOc1cc(Cl)ccc1C(=O)NCCN(CC)CC
inactive: [1] | [2] | [3] | [4] | [5] | [19] | [7] | [8] | [9] | [10] | [11] | [12] | [13] | [14] | [15] | [16] | [18]

O=C1OC(=O)c2ccccc21
inactive: [1] | [2] | [3] | [4] | [5] | [6] | [7] | [8] | [9] | [11] | [12] | [13] | [14] | [16] | [17] | [18]

CC(C)(C)c1ccc(C=O)cc1
inactive: [1] | [2] | [3] | [4] | [5] | [19] | [7] | [8] | [9] | [10] | [11] | [12] | [13] | [14] | [15] | [16] | [17] | [18]

CCCO
inactive: [1] | [2] | [5] | [6] | [19] | [8] | [9] | [10] | [11] | [12] | [13] | [14] | [15] | [16] | [17] | [18]

COCC(=O)Nc1c(I)c(C(=O)NCC(O)CO)c(I)c(C(=O)N(C)CC(O)CO)c1I (stereo unspecified)
inactive: [1] | [2] | [3] | [4] | [6] | [19] | [7] | [8] | [9] | [12] | [13] | [14] | [15] | [16] | [17] | [20] | [18]

CN=C(NC#N)NCCSCc1csc(N=C(N)N)n1
inactive: [2] | [3] | [4] | [5] | [6] | [19] | [7] | [8] | [9] | [10] | [11] | [12] | [13] | [14] | [15] | [16] | [17] | [20] | [18]

CN(C)CCCNCCC#N
inactive: [1] | [2] | [3] | [4] | [5] | [7] | [8] | [9] | [10] | [11] | [12] | [13] | [14] | [16] | [18]

CCCCCCCCC(=O)OCC
inactive: [2] | [3] | [4] | [5] | [6] | [19] | [7] | [8] | [9] | [10] | [11] | [12] | [13] | [14] | [15] | [16] | [17] | [18]

CC(=O)OCCCc1ccccc1
inactive: [1] | [2] | [3] | [4] | [6] | [19] | [7] | [8] | [9] | [10] | [11] | [12] | [13] | [14] | [15] | [16]

O=C(O)C(=O)Nc1cccc(-c2nn[nH]n2)c1
inactive: [1] | [2] | [3] | [4] | [5] | [7] | [8] | [9] | [10] | [11] | [12] | [13] | [14] | [15] | [16] | [20] | [18]

O=S(=O)(O)SSS(=O)(=O)O
inactive: [1] | [2] | [3] | [4] | [5] | [19] | [7] | [8] | [9] | [11] | [12] | [13] | [14] | [15] | [16]

COC(OC)C(C)c1ccccc1 (stereo unspecified)
inactive: [2] | [3] | [4] | [5] | [6] | [19] | [7] | [8] | [9] | [10] | [11] | [12] | [13] | [14] | [15] | [16] | [17] | [18]

CCCCCCCCOC(C)=O
inactive: [1] | [2] | [3] | [4] | [5] | [19] | [7] | [8] | [9] | [11] | [12] | [13] | [14] | [16] | [17] | [18]
